Bioassay records: PubChem BioAssay, National Center for Advancing Translational Sciences (NCATS)
Sampled rows, rich in hits. Any-hit rate of the full collection: about 17%.
HepG2 viability: counter-screen for TGF-b inhibitors: cytotoxicity in HepG2 cells; HepG2 CAGA-GFP viability, ATP luminescence, 18 h; Potency, µM (top dose mostly 46.1 µM), most hits filed as cytotoxic; hit rate 0.76% among 410,000; AID 588856
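HepG2 CAGA-GFP cells (1000/well, DMEM with 1% FBS) received compound, then TGF-beta at 500 pg/mL final, and were incubated 18 hours at 37 degrees C. Viability was read by CellTiter-Glo luminescence. Media-only wells were set as complete cell-killing and DMSO as no toxicity.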
DT40 TDP1 no CPT: qHTS for Inhibitors of human tyrosyl-DNA phosphodiesterase 1 (TDP1): qHTS in cells in absence of CPT. DT40 Tdp1-/- hTDP1 cells, no CPT, ATP luminescence, 48 h. hit rate 15% among 420,000. Potency, µM (titrated, usually from 46.2 µM), most hits filed as inhibitors; note: nearly all actives have a fitted effect of over 55% in size
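Cells were dispensed at 400 per well, compounds added by pin tool, plates incubated ≥48 hr at 37 °C, then CellTiter-Glo added for 30 min at room temperature before luminescence reading. Line: DT40 Tdp1-/- complemented with hTDP1; camptothecin omitted.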
DT40 TDP1 CPT: growth inhibition of DT40 Tdp1-/-;hTDP1 cells with camptothecin (screen for TDP1 inhibitors); hit rate 12% among 420,000; Potency, µM (series often up to 46.2 µM), hits mostly inhibitors; chicken DT40 Tdp1-/-;hTDP1 cells + 20 nM CPT, ATP luminescence, 48 h; note: nearly all actives have a fitted effect of over 55% in size
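Chicken DT40 Tdp1-/- cells complemented with human TDP1, 400 cells/well, exposed to compounds plus 20 nM camptothecin for at least 48 h at 37 C; viability read as ATP content by CellTiter-Glo luminescence.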
TGFb inhibitor: blocks TGF-b signaling | Potency, µM (top dose mostly 46.1 µM), hits mostly inhibitors | HepG2 CAGA-GFP TGF-b/SMAD3 reporter, GFP fluorescence, 18 h; TGF-beta stimulated, 500 pg/mL final | hit rate 1.2% among 410,000; note: nearly all actives have a fitted effect of over 65% in size
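First, reporter cells (HEPG2 CAGA-GFP) rested 2 h at 37 degrees C. Next, compounds were pinned in and TGF-beta added to 500 pg/mL final. After 18 h, GFP was imaged per cell and summed per well.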
HT1080NT lethal: kills 2HG-producing HT-1080-NT fibrosarcoma cells. HT-1080-NT fibrosarcoma viability, CellTiter-Glo ATP luminescence, 48 h. Potency, µM (titrated, usually from 46.1 µM), most hits filed as cytotoxic. hit rate 1.6% among 360,000. AID 686970;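 note: NT is the 2HG producing partner of a matched IDH1 knockdown line; nearly all actives have a fitted effect of over 55% in size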
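Compounds were tested in concentration-response format on HT-1080-NT cells for 48 hours at 37 degrees C. Cell viability came from CellTiter-Glo luminescence; curves were classified by r2, response magnitude and activity.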
HT1080 IDH1KD tx: kills HT-1080 cells with IDH1 knockdown; AID 686971; Potency, µM (doses to about 46.1 µM), usual class: cytotoxic; hit rate 2% among 360,000; HT-1080 IDH1 knockdown viability, ATP luminescence, 48 h
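Knockdown cells (IDH1KD HT-1080) received compounds 2 h after plating at 750 cells/well and were kept 48 h at 37 °C in 5% FBS RPMI. A CellTiter-Glo luminescence read gave % activity for curve fitting.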
Hits are given with their value; i = inactive; ? = inconclusive; nt = no result shown; [ ] = another dose, or the depositor's remark. Calls come from the whole dose curve; as a rule, active = well fitted curve in the direction sought with a large enough effect; inconclusive = small, poorly fitted or top-dose-only effect, or another doubt; inactive = no such curve, though single readings can be large; an effect the other way counts as inactive or inconclusive.

SMILES	HepG2 viability	DT40 TDP1 no CPT	DT40 TDP1 CPT	TGFb inhibitor	HT1080NT lethal	HT1080 IDH1KD tx
C[C@@H]1Nc2ccc(Cl)cc2S(=O)(=O)N1	nt	i	i	nt	nt	nt
CCn1c(=O)cc(SCC(=O)N2CCN(c3ccccn3)CC2)c2ccccc21	i	?	i	i	i	i
Cc1ccccc1CN(c1ccc(C(=O)N2CCc3ccccc3C2)cc1)S(C)(=O)=O	i	14.6µM	11.6µM	i	i	i
C/C(CC(=O)Nc1ccc(Cl)cn1)=N\NC(=O)Cc1cccs1	i	i	i	i	i	i
Cc1cccc(NC(=O)CSc2nc3ccccc3c3nc(CCc4c(C)n[nH]c4C)nn23)c1	i	13µM	16µM	?	?	?
O=C(CN1CCCC1)NC(c1ccccc1)c1ccccc1	i	16.4µM	20.6µM	i	?	?
CN(CC(=O)Nc1ccc(F)c(F)c1F)C(=O)CN1C(=O)C2CCCCC2C1=O (stereo not drawn)	i	i	i	i	i	i
Cc1ccc(/C=C/C(=O)NC(=S)Nc2ccccc2C(=O)NC2CCCCC2)cc1	i	11.6µM	13µM	?	i	i
Cn1cnc([N+](=O)[O-])c1SCCO	i	i	?	i	i	i
COc1ccccc1-c1cc2nc(C)c(CCC(=O)NCc3ccc(F)cc3)c(C)n2n1	i	?	?	i	i	i
COc1cc(NC(=O)C(CC(C)C)N2Cc3ccccc3C2=O)cc(OC)c1 (stereo not drawn)	i	?	i	i	nt	nt
CCOC(=O)c1ccc(N2C(=O)c3n[nH]c(-c4ccco4)c3C2c2ccc(O)c(OCC)c2)cc1 (stereo not drawn)	i	15µM	16µM	16µM	nt	nt
CCOc1ccc(-n2c(=S)sc3c(=O)[nH]c(SCC(=O)NC4CCCCC4)nc32)cc1	i	i	i	i	i	i
CCCN1CCN(C(=O)CN2C(=O)COc3ccc(S(=O)(=O)N(CC)CC)cc32)CC1	i	i	i	i	i	i
O=C1OC(c2ccccc2)(N(Nc2ccccc2)c2ccccc2)c2ccccc21 (stereo not drawn)	i	23.1µM	?	i	?	i
ON=Cc1ccnc2ccccc12	i	?	i	i	i	i
Cc1ccc(S(=O)(=O)NCC(=O)OCC(=O)NCc2ccco2)cc1	i	i	i	i	i	i
CC(C)S(=O)(=O)c1csc(NC(=O)Nc2ccc(Cl)cc2)c1	i	12µM	7.3µM	?	i	i
COc1ccc(-c2cnc(C)o2)cc1S(=O)(=O)Nc1ccc(F)cc1F	i	i	i	i	nt	nt
Cc1ccc(OCC(=O)c2ccc(Cl)s2)c([N+](=O)[O-])n1	i	13µM	3.7µM	i	i	i
COc1cccc(C(C)(O)c2nc(-c3cccc(C(=O)O)c3)cs2)c1 (stereo not drawn)	i	i	i	i	i	i
Cc1cc2cc(C=O)c(Cl)nc2cc1C	i	18µM	?	i	?	i
Cc1ccc(NC(=O)Cn2c(=O)ccc3cc(S(=O)(=O)N4CCCC4)ccc32)cc1C	i	i	i	i	nt	nt
COc1ccc(/C=C/C(O)=C2/C(=O)NC3(C)CC2c2ccccc2O3)c(OC)c1OC (stereo not drawn)	i	7.3µM	8.2µM	i	?	?
CCCNC(=O)c1cc(C2CCCCN2S(=O)(=O)c2ccc(F)cc2F)on1 (stereo not drawn)	i	i	i	i	i	i
SMILES	HepG2 viability	DT40 TDP1 no CPT	DT40 TDP1 CPT	TGFb inhibitor	HT1080NT lethal	HT1080 IDH1KD tx
C1=Cc2ccccc2/C1=C/c1ccc(/C=C2\C=Cc3ccccc32)cc1	i	i	i	i	nt	nt
COc1ccc(CSc2ccc(S(=O)(=O)N3CCCC3)cn2)cc1F	i	16µM	23µM	i	i	i
CCOC(=O)[C@]12CCCC=C1N(Cc1ccc(Cl)cc1Cl)C(=O)[C@H](CC(=O)NCc1cccc3ccccc13)C2	nt	16.4µM	25.9µM	nt	i	i
O=C(NCc1cccnc1)C1CC(c2ccccc2O)=NO1 (stereo not drawn)	i	i	i	i	i	i
Cc1cccc(NC(=S)NC2CCCC2)c1	i	15µM	?	i	i	i
CCN(CC)C1CCCCC1NS(=O)(=O)c1ccc(Cl)cc1 (stereo not drawn)	i	i	i	i	i	i
Cn1c(=O)c2cc(S(=O)(=O)N3CCOCC3)ccc2n(C)c1=O	i	i	i	i	i	i
COc1ccc(C(=O)Nc2cc3c(cc2N2CCCCC2)n(C)c(=O)n3C)cc1OC	i	20.6µM	?	i	i	i
CCc1c(C)sc(NC(=O)CN2CCN(C(=O)c3ccco3)CC2)c1C(=O)OC	i	?	18µM	i	?	?
CCCCN(CCCC)CCCNC(=O)c1ccc2nc(N3CCCCC3)sc2c1	i	23µM	?	i	nt	nt
O=C(O)C[C@H](O)C[C@H](O)/C=C/c1c(C2CC2)nc2ccccc2c1-c1ccc(F)cc1	nt	1.88µM	2.66µM	nt	nt	nt
Cc1ccn2c(NC3CCCC3)c(-c3cccs3)nc2c1	i	23µM	15µM	i	i	i
CC1=NN(c2ccc([N+](=O)[O-])cc2)C(=O)C1[N+](=O)[O-] (stereo not drawn)	nt	i[9.04 µM]	i[9.04 µM]	nt	nt	nt
CC(C)CC(=O)N1CCN(C(=O)c2ccc(-c3ccccc3)cc2)CC1	i	23µM	?	?	i	i
CCOC(=O)c1ccc(CN(Cc2ccc(F)cc2)S(=O)(=O)c2ccc(F)c(C(=O)Nc3ccccc3C(F)(F)F)c2)cc1	i	i	i	i	nt	nt
CCOc1cc(/C=N/NC(=O)CN2CCOCC2)ccc1OCc1ccccc1	i	?	i	i	i	i
COC(=O)[C@@H](c1ccccc1)N(C)S(=O)(=O)c1cccc(S(=O)(=O)N(C)[C@@H](C(=O)OC)c2ccccc2)c1	i	3.7µM	5.8µM	i	i	i
C[C@]12CCC3c4ccc(O)cc4CCC3C1CCC2=O (stereo partly drawn)	nt	i	i	nt	nt	nt
CN(CC(=O)O)c1ccc(/C=C/c2ccnc3ccccc23)cc1	i	20µM	11µM	?	nt	nt
CCS(=O)(=O)c1ccc2oc(SCC(=O)NC(C)C3CC4CCC3C4)nc2c1 (stereo not drawn)	i	16µM	?	i	i	i[9.24 µM]
CCOC(=O)C1(Cc2ccccc2)CCN(Cc2ccc(COC)o2)CC1	i	?	12µM	i	i	i
COc1cccc(C(=O)Nc2ccc3nc(SCCOc4ccccc4)sc3c2)c1	i	?	?	i	nt	nt
COc1ccccc1/C=N/NC(=O)c1cccc2ccccc12	i	?	23.1µM	i	i	i
